TR SRC2 fluor cs: Texas Red fluorescence interference in TRb-SRC2 counter-screen; TRb/SRC2 Texas Red total fluorescence interference; Potency, µM (top dose mostly 106 µM), inactives show at the highest dose fluorescence change, negative = quenching; 280,000 compounds, 0.29% hits; AID 1479; active means well fitted curve in either direction with a large enough effect; inconclusive means small, poorly fitted or top-dose-only effect
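Flags fluorescent or light-absorbing compounds by total fluorescence, S + 2P, at 555 nm excitation and 632 nm emission. Mixture: 20 nM Texas Red SRC2 peptide, 0.6 uM human TRb LBD, 1 uM T3, 5% DMSO; compound exposure 5 h at ambient temperature.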
Tau fibril FP: blocks human tau fibril formation measured by polarization | Potency, µM (titrated, usually from 57.7 µM), for inactives: at the highest dose activity, negative = inhibition, most hits filed as inhibitors | K18 P301L tau heparin fibrillization, Alexa594 FP, 6 h | 280,000 compounds, 0.39% hits | P10636; further: nearly all actives have a fitted effect of over 55% in size
Target sequence (P10636 561-689 P618L limits assumed): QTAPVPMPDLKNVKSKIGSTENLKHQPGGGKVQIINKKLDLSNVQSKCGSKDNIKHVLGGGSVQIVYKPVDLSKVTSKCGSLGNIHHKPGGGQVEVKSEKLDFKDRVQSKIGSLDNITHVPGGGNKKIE
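FP of Alexa 594-tau after heparin (20 uM) induction. Substrate: human K18 P301L, 15 uM unlabeled, 0.24 uM labeled. Buffer 100 mM sodium acetate pH 7. 6 hr, 37 C.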
TRb-SRC2 inh: TRbeta-SRC2 interaction inhibition; TRbeta-SRC2 peptide binding, fluorescence polarization; receptor liganded with 1 µM T3; Potency, µM (doses to about 106 µM), inactives show top-dose activity change, negative = inhibition, usual class: inhibitors; 280,000 compounds, 0.065% hits; AID 1469;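 further: plate controls were bound peptide for no effect and peptide without receptor for full effect; nearly all actives have a fitted effect of over 50% in size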
Target sequence (P10828 whole entry, looked up): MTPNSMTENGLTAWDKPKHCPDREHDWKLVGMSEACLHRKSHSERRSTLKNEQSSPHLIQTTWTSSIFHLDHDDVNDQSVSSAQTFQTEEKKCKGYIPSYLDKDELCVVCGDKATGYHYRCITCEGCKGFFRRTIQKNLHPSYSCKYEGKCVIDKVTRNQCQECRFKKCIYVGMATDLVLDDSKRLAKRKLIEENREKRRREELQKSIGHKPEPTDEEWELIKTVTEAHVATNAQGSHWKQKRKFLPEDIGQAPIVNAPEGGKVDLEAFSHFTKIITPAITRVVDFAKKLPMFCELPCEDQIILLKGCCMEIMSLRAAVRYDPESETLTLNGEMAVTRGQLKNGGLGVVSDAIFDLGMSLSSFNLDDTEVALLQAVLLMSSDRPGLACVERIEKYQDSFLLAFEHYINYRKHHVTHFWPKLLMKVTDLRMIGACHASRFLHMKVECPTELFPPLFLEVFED
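Quantitative HTS by FP: 0.6 uM TRb LBD, 20 nM labeled SRC2 20-mer, 1 uM T3, 5% DMSO; 5 hr ambient incubation; % activity per concentration and potencies from concentration series.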
KDM4E inh: inhibitors of human JMJD2E histone demethylase | AID 2147 | JMJD2E catalytic domain, FDH-coupled NADH fluorescence (FDH is formaldehyde dehydrogenase) | Potency, µM (highest dose often 57.1 µM), without a hit: at the highest dose activity change, negative = inhibition, hits mostly inhibitors | 230,000 compounds, 1.6% hits; active means well fitted inhibition curve with a large enough effect, not every such curve was filed as active; inconclusive means small, poorly fitted or top-dose-only effect, or another doubt; inactive means no such curve, though single readings can be large or run the other way;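 further: 0% = wells with enzyme and -100% = buffer wells without enzyme; nearly all actives have a fitted effect of over 50% in size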
Tau fluor counter: counter-screen for tau fibril formation inhibitors | Potency, µM (doses to about 57.7 µM), for the others: top-dose activity change, negative = decrease | tau K18 P301L Alexa594 fluorescence, heparin fibrillization | 280,000 compounds, 0.93% hits; further: nearly all actives have a fitted effect of over 55% in size
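Human K18 P301L tau (15 uM unlabeled plus 0.24 uM Alexa 594-labeled, final) in 100 mM sodium acetate pH 7 was mixed with compound and 20 uM heparin and incubated 6 hr at 37 C.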
Tau ThT inhib: blocks human tau fibril formation measured by thioflavin T | recombinant tau K18 P301L (four-repeat tau fragment), heparin-induced fibrillization, ThT fluorescence | Potency, µM (top dose mostly 57.4 µM), for inactives: top-dose activity, negative = inhibition, most hits filed as inhibitors | AID 1460 | P10636 | 270,000 compounds, 2.1% hits; further: nearly all actives have a fitted effect of over 55% in size
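K18 P301L tau (15 uM + 0.24 uM Alexa 594-tagged), heparin 20 uM, NaOAc pH 7, 6 h 37 C; ThT 30 uM, 1 h RT, ex 450/em 510 nm.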
Starred values were filed as active, the others as inactive; ? = inconclusive; nt = no result given; ! = a repeat was not active; [ ] = dose if it differs, or a comment. The list is not random: actives were taken first. Their share in the collection is about 3.5%. Unless noted, the call rests on the fitted dose curve; in most records, active means well fitted curve in the direction sought with a large enough effect; inconclusive means small, poorly fitted or top-dose-only effect, or another doubt; inactive means no such curve, though single readings can be large; an effect the other way counts as inactive or inconclusive. Unless noted, on the % scale 0 is the no-effect control and ±100 the full control effect; potency means the concentration at half of the fitted maximal effect.

SMILES	TR SRC2 fluor cs	Tau fibril FP	TRb-SRC2 inh	KDM4E inh	Tau fluor counter	Tau ThT inhib
COC(=O)C1=CO[C@@H](C)[C@@H]2CN3CCc4c([nH]c5cc(OC)ccc45)[C@@H]3C[C@H]12	0.4%	-7.9%	-1.3%	?	?	22.4µM*
COc1ccccc1NC(=O)CCn1cnc2onc(-c3ccc(F)cc3)c2c1=O	2.3%	-8.8%	5.8%	nt	?	-10.6%
Cc1ccc(/C=C2/C(=O)NC(=O)N(Cc3ccc(F)cc3)C2=O)o1	1.6%	-1.2%	4.6%	-1.5%	-2.5%	nt
Cc1cc(N2CCCCC2)nc2ccc(NC(=O)/C=C/c3ccc(OC(C)C)cc3)cc12	-0.7%	5.1%	4.1%	nt	8.91µM*[quencher]	2.82µM*
Cc1c(O)c(=O)ccn1C	0.2%	-10.1%	6.1%	7.94µM*	-9.3%	-12.6%
CCOc1ccc2nc(NC(=O)c3cccn(Cc4ccc(C)cc4)c3=O)sc2c1	1.2%	-5.6%	3.2%	nt	-2.0%	-1.0%
O=C(NCc1cccnc1)NC1CCCCC1	-1.6%	-3.1%	-5.9%	-0.3%	1.3%	2.9%
N#CC(C#N)=Cc1ccc([N+](=O)[O-])c(O)c1	-7.9%	?	-8.1%	?	?	25.1µM*
COc1cccc(-n2c(O)c(C=NCCN3CCOCC3)c(=O)[nH]c2=O)c1	-2.2%	-5.5%	8.1%	4.3%	-9.7%	-12.8%
CN(C)C1=NP(N(C)C)(N(C)C)=NC(c2ccccc2)=N1	-0.7%	2.0%	15.2%	-6.2%	-8.8%	-2.5%
Cc1ccc(NC(=O)Nc2ccc3nc(N4CCN(C)CC4)cc(C)c3c2)cc1F	-1.7%	?	-5.3%	nt	7.08µM*[quencher]	14.1µM*
COc1cc(O)c(C(=O)O)c(-c2cc(O)c(O)cc2C)c1	-5.5%	?	-7.0%	14.1µM*	?	25.1µM*
CN1CCN(c2ccc([N+](=O)[O-])c3no[n+]([O-])c23)CC1	-3.6%	?	-26.2%	14.1µM*	?	12.6µM*
CCC(C)(CC)c1cc(NC(=O)c2c(OC)cccc2OC)on1	-0.6%[201 µM]	nt	9.1%[201 µM]	nt	nt	nt
Cc1c(Cl)cccc1NC(=O)CN1C(=O)C(C)N=C(c2ccccc2)c2ccccc21 (configuration not stated)	0.1%	0.2%	6.8%	nt	-11.6%	0.7%
CCCCc1ccc(C(=O)O)nc1	-1.9%	-5.5%	-0.9%	10µM*	-17.0%	?
COc1cc2c(cc1/C=C/[N+](=O)[O-])OCO2	-1.9%	0.5%	-1.6%	-20.9%	-18.5%	?
Cn1cccc1/C=C1\C(=O)NC(=O)N(Cc2ccco2)C1=O	-1.3%	0.9%	-9.3%	-20.4%	-23.7%	?
O=C1NC(=O)C(=Cc2coc3ccc(O)cc3c2=O)C(=O)N1	-1.2%	-7.6%	-2.3%	17.8µM*	-13.7%	?
O=C1NC(=O)N(Cc2ccc(F)cc2)C(=O)/C1=C/c1cccs1	0.8%	?	18.6%	-13.2%	-19.7%	?
COc1ccc2nc(NC(=O)c3nc(S(=O)(=O)Cc4cccc(C)c4)ncc3Cl)sc2c1	-1.3%	-9.8%	-2.9%	nt	?	14.1µM*
CN1CC[C@@]2(C)c3cc(OC(=O)Nc4ccccc4)ccc3N(C)[C@@H]12	-2.5%	?	-5.3%	nt	?	31.6µM*
O=[N+]([O-])c1cc(O)c(O)c([N+](=O)[O-])c1	-2.4%	5.8%	1.4%	10µM*	-10.5%	?
O=[N+]([O-])O[C@H]1CO[C@H]2[C@@H]1OC[C@H]2O	-0.2%	6.5%	5.1%	nt	?	-4.7%
COc1ccc2[nH]cc(CCN)c2c1	-2.9%	4.0%	-2.8%	-0.3%	0.2%	?
SMILES	TR SRC2 fluor cs	Tau fibril FP	TRb-SRC2 inh	KDM4E inh	Tau fluor counter	Tau ThT inhib
N#C/C(=C\c1ccc(O)c(O)c1)C(=O)NCCCNC(=O)/C(C#N)=C/c1ccc(O)c(O)c1	-6.0%	8.2%	9.7%	3.55µM*	?	10µM*
CCCCCCCCCOc1ccc2[nH]cc(CCN)c2c1	-1.0%	?	3.9%	25.1µM*!	7.94µM*[quencher]	?
C/C(=C\c1ccc(N(C)C)cc1)[N+](=O)[O-]	-6.5%	-5.6%	3.2%	0.6%	14.1µM*[quencher]	12.6µM*
Cc1ccc(OCC(=O)N/N=C\c2ccc(O)c([N+](=O)[O-])c2)c([N+](=O)[O-])c1	-0.4%	6.1%	-0.7%	-0.4%	-21.7%	12.6µM*
O=c1oc(Cl)c(Cl)c2ccccc12	0.5%	?	7.8%	3.8%	-18.7%	11.2µM*
O=C1C=CC(=O)C(Cl)=C1	-8.2%	15.8µM*	-0.8%	nt	?	11.2µM*
COc1cc2[nH]c(=O)n(Cc3ccc(C(=O)N4CCN(c5ccc(Cl)cc5)CC4)cc3)c(=O)c2cc1OC	-1.0%	?	3.8%	nt	?	-10.5%
CN1CC[C@@]2(C)c3cc(O)ccc3N(C)[C@@H]12	-2.5%	20µM*	-10.6%	6.31µM*	?	14.1µM*
O=C(O)c1cc([N+](=O)[O-])cc([N+](=O)[O-])c1O	1.2%	nt	-3.9%	nt	nt	nt
O=[N+]([O-])c1cc(C(F)(F)F)c(Cl)c([N+](=O)[O-])c1Nc1ncc(C(F)(F)F)cc1Cl	-7.3%[201 µM]	nt	-5.3%[201 µM]	nt	nt	nt
COC(=O)c1ccccc1C(=O)OC	-1.4%[201 µM]	nt	0.3%[201 µM]	nt	nt	nt
CN(C)c1ccc(C(=O)c2ccc(N(C)C)cc2)cc1	-6.6%[201 µM]	6.4%	3.0%[201 µM]	-6.4%	-18.8%	?
COc1ccc(C(=O)Nc2ccc3c(c2)N(C)C(=O)c2ccccc2S3)cc1OC	-2.2%	?	-3.0%	nt	?	-11.8%
COc1ccc(CN2C(=O)NC(=O)/C(=C/c3ccc([N+](=O)[O-])o3)C2=O)cc1	?	?	?	-12.8%	?	8.91µM*
O=C1NC(=O)N(Cc2ccccc2)C(=O)/C1=C\C=C\c1ccco1	12.8%	?	-1.5%	-29.5%	-21.5%	14.1µM*
Cc1nn(CC(C)C)c(Cl)c1C(=O)O	-0.1%	0.7%	-0.8%	-6.9%	-2.0%	-2.0%
c1cc2c3c(cccc3c1)CC2	-1.7%[201 µM]	nt	-11.5%[201 µM]	nt	nt	nt
N#CC(C#N)=Cc1ccc(C=C(C#N)C#N)cc1	-1.9%	?	-9.5%	15.8µM*	-20.9%	20µM*
O=C1NC(=O)N(Cc2ccccc2)C(=O)/C1=C/N1CCCc2ccccc21	2.6%	?	11.6%	?	-23.9%	10µM*
Nc1ccc(N)cc1	6.7%	?	-6.9%	nt	?	14.1µM*
O=c1[nH]c2ccccc2c(=O)o1	-5.5%[201 µM]	nt	-2.0%[201 µM]	nt	nt	nt
O=C1NC(=O)N(Cc2ccco2)C(=O)/C1=C/C=C/c1ccco1	2.7%	?	2.8%	25.1µM*	-21.7%	8.91µM*
CC1(C)C(=O)C=C[C@@]2(C)C1=C(O)C(=O)[C@@]1(C)C2CC[C@@]2(C)C(c3ccoc3)C[C@H]3O[C@@]321 (some centres not stated)	0.7%	-17.7%	1.9%	-0.5%	-11.0%	?
